# Screening results deposited in PubChem by The Scripps Research Institute Molecular Screening Center.
# Only some compounds are listed: those with a hit (about 4.5% of all), similar ones and a draw of the others.
# ssDAF12 agonist – activators of S. stercoralis DAF-12 nuclear receptor. AID 652126. 370,000 tested, 1% active. activation, % at 6.8 µM. HEK293 ssDAF-12/GRIP1 lit1-tk-luc reporter, luminescence; % of 3 µM dafachronic acid response;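 active = activation above the mean over all tested compounds plus 3 SD, cut at about 0.9% in these data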;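 also: 0% = DMSO-only wells and 100% = 3 µM delta7-dafachronic acid wells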
# GAA850 FXN act – frataxin GAA850 promoter activation; HEK293 lucGAA850 FXN promoter luciferase reporter, 24 h; percent of 10 µM SAHA response; activation, % at 6 µM; 360,000 tested, 0.56% active; AID 540364;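 active = activation above the average of all compounds screened plus 3 SD, cutoff fixed separately per campaign, cut at about 7.5% in these data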;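 also: 0% = DMSO wells and 100% = 10 µM SAHA wells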
# DAX1 inh-1 – inhibitors of DAX1 repression of SF-1 activated StAR promoter | HEK293T StAR-luciferase reporter, SF-1/DAX-1 repression relief | inhibition, % at 6.8 µM | 370,000 tested, 1.1% active;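 active = inhibition above the mean over all tested compounds plus 3 SD, cut at about 3.6% in these data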;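 also: 0% = DAX-1 cells with DMSO and 100% = cells lacking DAX-1 with DMSO; higher inhibition means more luminescence from relief of DAX-1 repression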
# hcDAF-12 act – activates DAF-12 receptor from parasite H. contortus. activation, % at 6.8 µM. 370,000 tested, 1.4% active. HEK293 hcDAF-12 lit1-tk-luc reporter, luminescence; 0% DMSO, 100% Δ7-dafachronic acid. AID 652067;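 active = activation above the mean of all tested compounds plus 3 SD, cut at about 5.5% in these data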;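 also: 100% = response to 3 µM Δ7-dafachronic acid high control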
# hgDAF-12 ag – activates the H. glycines DAF-12 receptor ligand-binding domain; HEK293 GAL4-hgDAF12 UAS-luciferase reporter, agonist luminescence; normalized to butyrate control; activation, % at 6.8 µM; 370,000 tested, 1.8% active; AID 687014;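 active = activation above a cutoff set at the mean of all screened compounds plus 3 SD, cut at about 10% in these data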;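 also: 0% = DMSO wells and 100% = sodium butyrate wells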
# DAX1 inh-2 – inhibitors of human orphan nuclear receptor DAX1 (NR0B1); HEK293 Gal4-DAX1 luciferase reporter, luminescence; inhibition, % at 6.75 µM; 340,000 tested, 0.99% active;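 active = inhibition above the mean over all tested compounds plus 3 SD, cut at about 4.2% in these data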;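 also: 0% = DAX1-transfected cells with DMSO and 100% = empty-vector control cells with DMSO; inhibition shows as a rise in luminescence from relieved DAX1 repression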
# Target sequence (P51843 207-470 limits assumed): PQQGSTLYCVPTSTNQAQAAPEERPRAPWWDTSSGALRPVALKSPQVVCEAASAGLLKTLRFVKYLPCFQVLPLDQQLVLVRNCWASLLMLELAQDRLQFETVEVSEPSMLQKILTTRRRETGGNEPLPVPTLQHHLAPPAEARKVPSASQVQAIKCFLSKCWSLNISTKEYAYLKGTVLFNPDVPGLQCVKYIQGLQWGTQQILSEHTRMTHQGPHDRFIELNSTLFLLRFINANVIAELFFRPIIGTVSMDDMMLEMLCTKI
# An asterisk follows results filed as active; . = not tested or not shown.
SMILES,ssDAF12 agonist,GAA850 FXN act,DAX1 inh-1,hcDAF-12 act,hgDAF-12 ag,DAX1 inh-2
O=C(CN(Cc1ccco1)C(=O)c1ccc(F)cc1F)Nc1ccccc1C(F)(F)F,-1,4,2,-1,1,-1
Cc1ccc(CNc2ncccc2-c2nc3cc(Cl)ccc3o2)cc1,0,0,0,2,0,0
O=C(COc1ccccc1)NNc1nc2ccccc2s1,-2,-4,-2,-3,-9,6.5*
Cc1cc(OCc2cc(C(=O)N(C)C(C)c3ccccn3)no2)cc(C)c1Cl (stereo unspecified),0,3,1,3,12*,1
Cc1cnc(C=O)c2cccc([N+](=O)[O-])c12,0,0,-1,5.9*,0,0
CCOc1ccc(C(=O)Nc2cccc(C)n2)cc1,1.1*,1,4.0*,5,7,-2
Cc1cc(C)n(-c2nnc3c4ccccc4n(C)c3n2)n1,-1,3,2,2,11*,1
CC(C)(C)C1=CC(=O)C(=O)C(C(C)(C)C)=C1,.,11*,.,.,.,2
N#C/C(=C/c1ccc(-c2ccc([N+](=O)[O-])cc2)o1)c1nnc(N2CCOCC2)n1-c1ccccc1,-1,2,-1,0,0,0
COc1ccc(OC)c(NC(=O)c2cc3ccccc3o2)c1,0,4,1,5,3,2
C/C(=N\NC(=O)c1ccn(C)n1)c1ccc(NC(=O)C2CCCC2)cc1,0,3,1,1,6,6.6*
COc1cc([C@H]2Oc3c(OC)cc(CCCO[C@@H]4O[C@H](CO)[C@@H](O)[C@H](O)[C@H]4O)cc3[C@@H]2CO)ccc1O,-1,1,2,1,-1,4.7*
COc1ccc(CC2(CO)CCN(Cc3cnn(-c4ccccc4)c3)CC2)cc1,-2,0,-1,-2,-4,-1
O=c1[nH]c(=O)n(CCCc2ccccc2)cc1-c1ccccc1,-1,-1,-1,-2,-3,-1
C=CCNc1nc2cc(-c3ccccc3OC)sc2c(=O)n1C,0,4,0,2,11*,.
N#CC1=C(N)Oc2c(O)cc3ccccc3c2C1c1ccsc1 (stereo unspecified),6.0*,0,0,0,0,-2
O=C(N/N=C/c1cccnc1)c1cccc(F)c1,-1,2,1,2,2,4.9*
COC(=O)CCCCC(=O)OC,-1,-2,1,-1,2,1
COc1ccc(C(=O)Nc2nnc(Cc3ccc(OC)c(OC)c3)s2)c(OC)c1,-2,3,-2,-2,0,-1
CN1CCN(C(=S)c2ccc([N+](=O)[O-])cc2)CC1,-1,2,0,-2,3,0
O=C(NCCO)/C(=C/c1ccc2c(c1)OCO2)NC(=O)c1ccc(Br)cc1,-1,-1,0,-1,0,4.5*
O=C(C#Cc1ccccc1)Nc1ccccc1F,-1,-1,0,0,11*,2
Cc1nc2ccc(NC(=O)CCS(=O)(=O)c3ccccc3)cc2s1,0,2,1,2,9,5.2*
Cc1cccc(NC(=O)CCc2c(C)nn(-c3ccc(N4CCCCC4)nn3)c2C)c1,-1,0,3.8*,0,4,0
Nc1ccccc1C(=O)N/N=C1/C2CN3CCN(C2)CC1(Cc1ccccc1)C3,0,4,2,2,8,4.5*
SMILES,ssDAF12 agonist,GAA850 FXN act,DAX1 inh-1,hcDAF-12 act,hgDAF-12 ag,DAX1 inh-2
O=C(Nc1cccc(-c2ccc(N3CCOCC3)nn2)c1)c1ccc([N+](=O)[O-])cc1,0,1,2,3,9,1
COc1ccc(/C=C2\SC(=O)N(CC(=O)NN3CCN(C)CC3)C2=O)cc1OC,-1,2,0,0,-1,4.7*
C=CCn1c(COc2ccccc2)nnc1SCC(=O)Nc1ccc(Oc2ccccc2)cc1,-1,.,0,-3,3,.
COc1ccccc1C1N=C(c2ccccc2C)NO1 (stereo unspecified),0,6,1,2,10*,0
O=C(COn1nnc2ccc(C(F)(F)F)cc21)Nc1c(Cl)cccc1Cl,15*,0,1,0,-2,-2
CCn1cnc2sc(C(=O)Nc3ccc4c(c3)OCO4)c(C)c2c1=O,0,5,1,1,13*,0
O=S1(=O)c2ccc(Br)cc2OC[C@H](Cc2ccccc2)N1Cc1cn(CCC2OCCCO2)nn1,-1,.,0,0,2,.
COc1ccc(-c2nnc(SCC(=O)N3CCN(c4ccccc4)CC3)o2)cc1OC,-1,-1,0,0,1,6.2*
Cc1nn(CC(=O)OC(C)C(=O)Nc2ccccc2[N+](=O)[O-])c(C)c1[N+](=O)[O-] (stereo unspecified),3.5*,3,0,1,-1,0
CCc1ccccc1NC(=O)[C@@H]1CCCN1S(=O)(=O)c1cccc2cccnc12,-2,.,.,-3,-4,.
Nc1nc2ncc(CNc3ccc(C(=O)N[C@@H](CCC(=O)O)C(=O)O)cc3)nc2c(=O)[nH]1,-2,0,1,1,3,5.2*
Cc1nc2ccc(NC(=O)Cc3ccsc3)cc2s1,1.3*,6,2,5.8*,6,1
Cc1ccc(NC(=O)CSCC(=O)N(C)CC(=O)Nc2cccc(F)c2)cc1,-1,1,-1,-1,1,-1
COc1cccc(CNC(=O)CN2CCCc3ccccc32)c1OC,-1,.,-1,0,2,.
O=C(/C=C/c1cccs1)NNC(=O)c1cccc([N+](=O)[O-])c1,0,0,-1,3,3,1
COc1ccccc1OCCNC(=O)CNC(=O)c1ccc2c(c1)OCO2,-1,0,2,1,-1,0
Fc1cccc(C2NN=C(c3ccccc3)S2)c1 (stereo unspecified),2.3*,7,4.5*,10*,28*,3
CCO[C@@H]1OC(C(N)=O)=C[C@H](C2CCCCC2)[C@H]1CCCO,-1,0,0,0,0,4.3*
COc1ccc(NC(=O)c2cc3ccccc3cc2OC)cc1OC,-1,5,-1,0,0,1
CC1CCc2nn(CC(=O)N3CCc4ccccc43)cc2C1 (stereo unspecified),0,3,1,3,3,4.6*
O=C(CSc1ncn(-c2ccccc2)n1)NCc1ccccc1,-1,-1,0,0,7,1
O=C(CC(=O)c1ccccc1O)c1cccc(F)c1,.,3,.,.,.,0
CS(=O)(=O)Nc1ccc2c(c1)ncn2CCc1ccccc1,-1,2,0,0,-1,1
